# In publication PMC7819943, “Rice protein-binding microarrays: a tool to detect cis-acting elements near promoter regions in rice”:
# In all, about 68,000 sequences were measured (“fluorescence intensity (a.u.)”: median about 9,100, highest 2% from about 16,000 on). Only a selection was taken, and the highest values are over-represented in it overall.
# Target: OsWRKY34 (Oryza sativa, UniProt Q0JBA9 1-250)
# Test: protein-binding microarray (RPBM); PBS, 2% BSA, 51.3 ng/ul salmon testes DNA, 50 uM zinc acetate, 200 nM TF, 25 C, 1 h; high values mean tight binding
# Settings: protein: recombinant; tags: N-terminal polyhistidine and DsRed monomer fusion (pET32a); label: CyDye5-dUTP incorporated in the synthesized complementary strand; 3' TTTTT single-stranded linker to array surface; dsDNA, one strand shown
# Method in brief: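 A custom Agilent array was converted to double-stranded form by primer extension with Cy5-dUTP and blocked with 2% BSA. Protein at 200 nM in PBS with 2% BSA, salmon testes DNA and 50 µM zinc acetate was applied for 1 h at 25 °C, followed by washing. The proteins were polyhistidine–DsRed N-terminal fusions of transcription factors, expressed in E. coli BL21-CodonPlus and Ni–NTA-purified. The binding signal is per-feature fluorescence intensity (arbitrary units) from an Axon 4000B scanner.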
# Sequence of OsWRKY34 (Q0JBA9 entry or part of it): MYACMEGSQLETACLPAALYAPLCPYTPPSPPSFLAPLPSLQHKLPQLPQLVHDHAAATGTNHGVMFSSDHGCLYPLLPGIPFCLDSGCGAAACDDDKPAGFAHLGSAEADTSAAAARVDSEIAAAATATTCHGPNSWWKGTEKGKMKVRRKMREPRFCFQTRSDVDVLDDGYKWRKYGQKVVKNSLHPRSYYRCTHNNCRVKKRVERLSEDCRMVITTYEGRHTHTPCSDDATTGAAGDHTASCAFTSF
row,Sequence,binding signal
1,GCTTGCTTGGTTGGTTGGTGGAGCTTGGGAGTTGAGGTCACGGAGTCACCTAGTGCAG,11500 fluorescence intensity (a.u.)
2,AAAGTGCCGTATTTTTGTGTTTCTGTTGTAGTGGTAATTACGGAGTCACCTAGTGCAG,12000 fluorescence intensity (a.u.)
3,TCCGCCCTCTGACCGCGGCGCCAAAGCTCCTCCGCGCGCGCGGAGTCACCTAGTGCAG,8030 fluorescence intensity (a.u.)
4,GTGGGTGGAGGAAGCGGATAGGGAGAGGGGTGTGGGGCGGCGGAGTCACCTAGTGCAG,16000 fluorescence intensity (a.u.)
5,AGAAAAGAATCTACAGTACCCACATGGCATACTCTCTTTTCGGAGTCACCTAGTGCAG,9950 fluorescence intensity (a.u.)
6,CGTTTTATTTTTGGTTGTTTTTCTGTTTGGGTTTTGATTTCGGAGTCACCTAGTGCAG,11300 fluorescence intensity (a.u.)
7,GGTGATCTTTGTATTCTTTTTCTGCAGCGAACATATAGCTCGGAGTCACCTAGTGCAG,16300 fluorescence intensity (a.u.)
8,CTGAGAATTTAGGACCTGATCACTTTTATGACATTTTCAACGGAGTCACCTAGTGCAG,8610 fluorescence intensity (a.u.)
9,ATTCTCTCTTCTGTGTTTCCTTTTTGAGATACTTCATTTTCGGAGTCACCTAGTGCAG,9340 fluorescence intensity (a.u.)
10,GCGGCCGGTCCGAGCGAGCGGAGAGGGAGGAGGCGGGGAGCGGAGTCACCTAGTGCAG,8360 fluorescence intensity (a.u.)
11,CACAGCGTCCACACCCGCGCCGCCGCCGCCCTCACCCTCGCGGAGTCACCTAGTGCAG,8760 fluorescence intensity (a.u.)
12,TAACGCCGTTTACCTTTTAACAAACGTTTTACCTTTCGTTCGGAGTCACCTAGTGCAG,10400 fluorescence intensity (a.u.)
13,ACTTTTTAAATATGTTTGACCGTTCGTCTTATTCAAAAACCGGAGTCACCTAGTGCAG,9990 fluorescence intensity (a.u.)
14,GATTTTTAGTGAATATAATGAAATTTCACAGGGGAGGGGCCGGAGTCACCTAGTGCAG,13400 fluorescence intensity (a.u.)
15,CTTGGTTTTCTTGATTTCTTGGGTTCTTGGCTACTGGGGCCGGAGTCACCTAGTGCAG,9490 fluorescence intensity (a.u.)
16,AGGGTTTGTTTGTTTATTTGTTTGTTTGATCGGTGTGGGGCGGAGTCACCTAGTGCAG,13300 fluorescence intensity (a.u.)
17,CGCCGTTTAGTTTTTACTAACGTTTGACCATTTTTCTTATCGGAGTCACCTAGTGCAG,11700 fluorescence intensity (a.u.)
18,AAACTGCACTACTTTATCTTGGTTGTCTTTAGCATAAGAACGGAGTCACCTAGTGCAG,12100 fluorescence intensity (a.u.)
19,ACCCCACCTGTCAGACAACCCCACCGCCGCTTCGCTTCACCGGAGTCACCTAGTGCAG,17300 fluorescence intensity (a.u.)
20,AATCTGACTGAAGTATGTACTTTGTGTTGACCAATTTGGCCGGAGTCACCTAGTGCAG,10200 fluorescence intensity (a.u.)
21,ATATATATATATATATATATATATATATAGAGCGCGCACTCGGAGTCACCTAGTGCAG,21200 fluorescence intensity (a.u.)
22,TCAGTTTTTGTTTGCAATGTTTGACCACTCGTCTTATTCACGGAGTCACCTAGTGCAG,18500 fluorescence intensity (a.u.)
23,GGGTTACGGCTGCAAGCTTGTTCTCTCCAGATGGGGAGTTCGGAGTCACCTAGTGCAG,10400 fluorescence intensity (a.u.)
24,TCTTCTGAGTTCTTGTGTTTTCATACGTGCCAATCAAATGCGGAGTCACCTAGTGCAG,8310 fluorescence intensity (a.u.)

row,Sequence,binding signal
1,TCCATGCCATCTGCTGAACAGACCCATGCATCCTTCAACTCGGAGTCACCTAGTGCAG,8920 fluorescence intensity (a.u.)
2,TCTCGCTCCTCATGCTCCTCTCCCGGCGGCGACGCTATGCCGGAGTCACCTAGTGCAG,8080 fluorescence intensity (a.u.)
3,ATGGGTTGGTAGAGGGGAGGGAACGCGCGACGGTGGCGAGCGGAGTCACCTAGTGCAG,8740 fluorescence intensity (a.u.)
4,CACCCAAGCCAAGCCCACGACCCGCACCGCAACACGCACACGGAGTCACCTAGTGCAG,8520 fluorescence intensity (a.u.)
5,GCACCGGCGCCACCGCCCGCGCCCGCACCACCGCCCACGCCGGAGTCACCTAGTGCAG,8870 fluorescence intensity (a.u.)
6,TGAACACACGCACGCAAACCCTACCTCCATGAGTATCTTCCGGAGTCACCTAGTGCAG,10500 fluorescence intensity (a.u.)
7,TTAAACGGTCATTCTTGTGTTTTTCCTGTATTTTCTAATCCGGAGTCACCTAGTGCAG,9220 fluorescence intensity (a.u.)
8,CTTTGTGCTGGACCGACGACGTCGTTCGCTCTTTTATCCTCGGAGTCACCTAGTGCAG,9040 fluorescence intensity (a.u.)
9,TAGATCTCTTGCTTTGGGTGTTGTTTGCTCTAGGTGTTCTCGGAGTCACCTAGTGCAG,8250 fluorescence intensity (a.u.)
10,TTTCATTTTTTTTTACCACCTCACCTTCTGTGTTTCTTTTCGGAGTCACCTAGTGCAG,9040 fluorescence intensity (a.u.)
11,AAATGTTACAATCATGCTCCAAACTCACACCTTGTTTAACCGGAGTCACCTAGTGCAG,8540 fluorescence intensity (a.u.)
12,TCAACTGTACTGTACTCCACTCGCCGCACACACTGACACACGGAGTCACCTAGTGCAG,11200 fluorescence intensity (a.u.)
13,TTATTTTGTGATTACTATCTCTCCGTTCATGTTTCTATCTCGGAGTCACCTAGTGCAG,16400 fluorescence intensity (a.u.)
14,ACAGTACGCTACTATTCATACGCTAAATTTGTCTTTTTTACGGAGTCACCTAGTGCAG,9830 fluorescence intensity (a.u.)
15,CTGCCGCGCTTCGTCGCCGCGCTCGCCCGTCTTTCGCTCTCGGAGTCACCTAGTGCAG,8230 fluorescence intensity (a.u.)
16,TGCGGGGCGCAAGGCGCGCGGTAGGGGAGGGGTTAGCGCTCGGAGTCACCTAGTGCAG,8190 fluorescence intensity (a.u.)
17,AAGATATTTTCAATGTATTTTTTTATTGTTGACTTTTAAACGGAGTCACCTAGTGCAG,9030 fluorescence intensity (a.u.)
18,AAAGTTTTTTGTCGTTGTTTGTTTTCCAGTATTTGCTTTTCGGAGTCACCTAGTGCAG,18000 fluorescence intensity (a.u.)
19,TCACTTTTTTTTCCATTCATTGTATGATTTCTTCTATTATCGGAGTCACCTAGTGCAG,10900 fluorescence intensity (a.u.)
20,AGTAGCATTTGTTGACTTGTTGTATTCTTCTAGCCTTTTTCGGAGTCACCTAGTGCAG,13800 fluorescence intensity (a.u.)
21,TATTTTTGACTTTGGTCAAAGTCAAACTGTTTTAAGTTTGCGGAGTCACCTAGTGCAG,17900 fluorescence intensity (a.u.)
22,TAGGCTATCTTTTGAAGGGAGGGGTTTTTTCATCACCTATCGGAGTCACCTAGTGCAG,17000 fluorescence intensity (a.u.)
23,GAATGGTCAAACACGTACTAAAAAAGTCAACGGTGTCAAACGGAGTCACCTAGTGCAG,17500 fluorescence intensity (a.u.)
